About 1,500 (3.8%) of roughly 39,000 compounds were called active. This excerpt belongs to a sample that is enriched for actives.
Tested on: HSkMC (human skeletal muscle cells)
Experiment: cytotoxicity call (relative viability < 0.9)
Settings: 10 µM

Row | SMILES | cytotoxicity call
1 | COc1ccc2c3c([nH]c2c1)[C@@H](CO)N(CC1CCCC1)C[C@]13CCN(CC1)C(=O)Nc1cccc(c1)F | inactive
2 | N=c1ccn2c(n1)O[C@H]1[C@H](O)[C@@H](CO)O[C@H]12 | active
3 | C[C@H](CO)N1C[C@H](C)[C@@H](CN(C)Cc2ccc(-c3ccccc3)cc2)Oc2ccc(NC(=O)Nc3ccc(F)cc3)cc2C1=O | inactive
4 | CCS(=O)(=O)Nc1ccc2c(c1)C(=O)N(C)[C@@H]1CC[C@@H](CC(=O)N[C@H]3CCN(Cc4ccccc4)C3)O[C@H]1CO2 | inactive
5 | CCOc1ccn(-c2ccc(F)cc2)c(=O)c1C(=O)Nc1ccc(Oc2ccnc(N)c2Cl)c(F)c1 | inactive
6 | COc1ccc(CN(C)C[C@H]2OCCCC[C@H](C)Oc3ccc(NC(=O)c4ccccc4)cc3C(=O)N([C@H](C)CO)C[C@@H]2C)cc1 | inactive
7 | CC(C)c1c(O)ccc2c1CCC1C(C)(C)CCCC21C (stereo not given) | inactive
8 | Cc1ccc(S(=O)(=O)N(C)C[C@H]2Oc3ccc(NC(=O)Nc4ccc(C(F)(F)F)cc4)cc3CC(=O)N([C@@H](C)CO)C[C@H]2C)cc1 | active
9 | C[C@@H]1CCCCO[C@@H](CN(C)S(=O)(=O)c2cccs2)[C@H](C)CN([C@@H](C)CO)C(=O)c2cc(NC(=O)CCC(F)(F)F)ccc2O1 | inactive
10 | COc1ccc(S(=O)(=O)Nc2ccc3c(c2)C(=O)N([C@@H](C)CO)C[C@@H](C)[C@@H](CN(C)Cc2ccccc2)OCCCC[C@H](C)O3)cc1 | inactive
11 | C[C@H](CO)N1C[C@H](C)[C@@H](CN(C)C(=O)c2ccccc2)OCCCC[C@H](C)Oc2ccc(NC(=O)Nc3cccc4ccccc34)cc2C1=O | inactive
12 | C[C@@H]1CCCCO[C@H](CN(C)Cc2ccc(Cl)c(Cl)c2)[C@@H](C)CN([C@H](C)CO)C(=O)c2cc(NC(=O)C3CCCCC3)ccc2O1 | inactive
13 | C[C@H](CO)N1C[C@H](C)[C@@H](CN(C)Cc2ccc(C(F)(F)F)cc2)Oc2ccc(NC(=O)Nc3ccc4c(c3)OCO4)cc2C1=O | inactive
14 | CC(=O)O[C@H]1C[C@@]2(C)[C@H]3CC=C4[C@@H](C[C@@H](O[C@H]5O[C@@H](CO)[C@@H](O)[C@@H](O)[C@@H]5O)[C@@H](O)C4(C)C)[C@@]3(C)CC[C@@]2(C)[C@@H]1C(C)(O)C(=O)CCC(C)(C)O (stereo not given in full) | inactive
15 | C[C@@H]1CCCCO[C@@H](CN(C)CC2CCCCC2)[C@H](C)CN([C@@H](C)CO)C(=O)c2cc(NC(=O)Nc3ccc(F)cc3)ccc2O1 | inactive
16 | C[C@H]1CCCCO[C@@H](CN(C)C(=O)Nc2ccc(C(F)(F)F)cc2)[C@@H](C)CN([C@@H](C)CO)C(=O)c2cc(NS(C)(=O)=O)ccc2O1 | inactive
17 | C[C@@H]1CCCCO[C@H](CN(C)Cc2ccc(C(=O)O)cc2)[C@H](C)CN([C@@H](C)CO)C(=O)c2cc(NC(=O)Cc3ccccc3)ccc2O1 | inactive
18 | C[C@H]1CCCCO[C@H](CN(C)C(=O)Cc2ccccc2)[C@@H](C)CN([C@@H](C)CO)C(=O)c2cc(NC(=O)Nc3ccccc3)ccc2O1 | inactive
19 | O=C(C[C@@H]1CC[C@@H]2[C@H](COC[C@@H](O)CN2C(=O)c2ccc3c(c2)OCO3)O1)NCCN1CCCC1 | inactive
20 | COC(=O)C[C@H]1CC[C@H](N)[C@@H](CO)O1 | inactive
21 | COc1ccc(NC(=O)Nc2ccc3c(c2)CC(=O)N([C@H](C)CO)C[C@H](C)[C@H](CN(C)Cc2ccc(C(F)(F)F)cc2)O3)cc1 | inactive
22 | O=C(CCNCCO)c1ccccc1 | inactive
23 | COc1ccc2c3c([nH]c2c1)[C@H](CO)N(Cc1ccc(cc1)Cl)C[C@]13CN(CCc2ccccc2)C1 | active

Row | SMILES | cytotoxicity call
24 | Cn1c(=O)[nH]c(=O)c2c1nc(N1CCN(CCO)CC1)n2CC(=O)c1ccccc1 | inactive
25 | C[C@H](CO)N1C[C@H](C)[C@H](CN(C)S(=O)(=O)c2ccc(Cl)cc2)Oc2ccc(NC(=O)Nc3ccc(C(F)(F)F)cc3)cc2C1=O | active
26 | C[C@H](CO)N1C[C@H](C)[C@H](CN(C)S(=O)(=O)c2cccs2)Oc2c(NS(=O)(=O)c3ccccc3)cccc2C1=O | inactive
27 | COc1ccc(NC(=O)Nc2cccc3c2O[C@H](CN(C)Cc2ccc(-c4ccccc4)cc2)[C@H](C)CN([C@H](C)CO)C3=O)cc1 | active
28 | C[C@@H]1CCCCO[C@@H](CN(C)Cc2ccc(C(F)(F)F)cc2)[C@H](C)CN([C@H](C)CO)C(=O)c2cc(NS(=O)(=O)c3ccc(Cl)cc3)ccc2O1 | active
29 | C[C@@H]1CCCCO[C@@H](CN(C)C(=O)Nc2cccc3ccccc23)[C@@H](C)CN([C@@H](C)CO)C(=O)c2cc(NC(=O)Nc3ccc(C(F)(F)F)cc3)ccc2O1 | active
30 | C[C@H]1CN([C@@H](C)CO)C(=O)Cc2cc(NC(=O)C3CCCCC3)ccc2O[C@@H]1CN(C)C(=O)Nc1ccc(C(F)(F)F)cc1 | inactive
31 | COc1ccc([Si](C)(C)[C@H]2[C@H](CCO)O[C@@]3(C(=O)N(Cc4ccc(N5C(=O)c6cccc7cccc5c67)cc4)c4ccccc43)[C@@H]2C)cc1 | inactive
32 | C[C@@H]1CN([C@@H](C)CO)C(=O)c2cccc(NC(=O)Nc3ccc4c(c3)OCO4)c2O[C@@H]1CN(C)Cc1ccc(Cl)c(Cl)c1 | inactive
33 | COc1ccc(CN(C)C[C@@H]2OCCCC[C@H](C)Oc3ccc(NC(=O)CCC(F)(F)F)cc3C(=O)N([C@@H](C)CO)C[C@@H]2C)cc1 | inactive
34 | COc1ccc(CN(C)C[C@H]2Oc3ccc(NS(C)(=O)=O)cc3C(=O)N([C@@H](C)CO)C[C@H]2C)cc1 | inactive
35 | C[C@@H]1CN([C@@H](C)CO)C(=O)c2cc(NC(=O)Nc3ccccc3)ccc2O[C@H]1CN(C)Cc1ccc(Oc2ccccc2)cc1 | inactive
36 | Cc1noc(C)c1NC(=O)N(C)C[C@@H]1Oc2ccc(NC(=O)c3ccncc3)cc2CC(=O)N([C@H](C)CO)C[C@H]1C | inactive
37 | C[C@@H]1CN([C@@H](C)CO)C(=O)c2cc(NC(=O)Cc3cn(C)c4ccccc34)ccc2O[C@@H]1CN(C)Cc1ccc(Cl)c(Cl)c1 | active
38 | C[C@@H]1CCCCO[C@@H](CN(C)S(=O)(=O)c2ccccc2)[C@H](C)CN([C@H](C)CO)C(=O)c2cc(NC(=O)NC3CCCCC3)ccc2O1 | inactive
39 | COc1cc(C(=O)N2CCC(N3CCN(C)CC3)CC2)ccc1Nc1ncc2c(n1)N(C)c1ccccc1C(=O)N2C | inactive
40 | CNC1C(O)C(NC)C2OC3(O)C(=O)CC(C)OC3OC2C1O.Cl.Cl (stereo not given) | inactive
41 | C[C@@H]1CN([C@H](C)CO)C(=O)c2c(c3ccccc3n2C)-c2ccccc2CO[C@@H]1CN(C)Cc1ccc(F)cc1 | inactive
42 | Cc1noc(C)c1S(=O)(=O)N(C)C[C@@H]1Oc2ccc(NS(=O)(=O)c3cccs3)cc2CC(=O)N([C@H](C)CO)C[C@H]1C | inactive
43 | COCC(=O)N1[C@@H]2c3ccc(C4=CCCCC4)c(=O)n3C[C@@H]2[C@@H](CO)[C@@H]1C(=O)N1CCN(C)CC1 | inactive
44 | CCN(CC)CCNC(=O)c1c(C)[nH]c(/C=C2/C(=O)Nc3ccc(-c4csc(-c5ccccc5)n4)cc32)c1C | active
45 | C[C@@H]1CCCCO[C@H](CN(C)Cc2ccc3c(c2)OCO3)[C@H](C)CN([C@@H](C)CO)C(=O)c2cc(NC(=O)Nc3ccc4c(c3)OCO4)ccc2O1 | active
46 | O=C(C[C@H]1C[C@@H]2c3cc(NC(=O)c4ccc5c(c4)OCO5)ccc3O[C@@H]2[C@@H](CO)O1)NCc1ccc(Oc2ccccc2)cc1 | inactive

Row | SMILES | cytotoxicity call
47 | C[C@H]1CN([C@@H](C)CO)C(=O)Cc2cc(NS(=O)(=O)c3cn(C)cn3)ccc2O[C@@H]1CN(C)S(=O)(=O)c1ccc(Cl)cc1 | inactive
48 | C[C@H]1CN([C@@H](C)CO)C(=O)c2cccc(NC(=O)Nc3ccc(C(F)(F)F)cc3)c2O[C@H]1CN(C)Cc1ccccc1 | inactive
49 | C[C@H]1CCCCO[C@H](CN(C)C(=O)Nc2ccc(F)cc2)[C@@H](C)CN([C@@H](C)CO)C(=O)c2cc(NC(=O)Nc3ccc(F)cc3)ccc2O1 | inactive
50 | Cc1noc(C)c1NC(=O)Nc1ccc2c(c1)CC(=O)N([C@H](C)CO)C[C@@H](C)[C@@H](CN(C)C(=O)Nc1cccc3ccccc13)O2 | inactive
51 | C[C@@H]1CN([C@H](C)CO)C(=O)c2ccccc2-c2ccccc2CO[C@@H]1CN(C)Cc1ccc(Cl)c(Cl)c1 | inactive
52 | O=C1c2ccc3c4c(ccc(c24)C(=O)N1CCCCO)C(=O)N(CCCCO)C3=O | active
53 | C[C@@H]1CCCCO[C@@H](CN(C)Cc2ccncc2)[C@H](C)CN([C@@H](C)CO)C(=O)c2cc(NC(=O)CCC(F)(F)F)ccc2O1 | inactive
54 | C[C@H]1CCCCO[C@H](CN(C)Cc2ccc(C(=O)O)cc2)[C@@H](C)CN([C@@H](C)CO)C(=O)c2cc(NC(=O)C3CCCCC3)ccc2O1 | inactive
55 | O=C(C[C@H]1CC[C@@H]2[C@H](COC[C@H](O)CN2S(=O)(=O)c2ccc(Cl)cc2)O1)NCC1CCCCC1 | inactive
56 | COc1ccccc1CN(C)C[C@H]1OCc2ccccc2-c2c(n(C)c3ccccc23)C(=O)N([C@H](C)CO)C[C@H]1C | inactive
57 | CC(C)CC#Cc1cnc2c(c1)C(=O)N([C@H](C)CO)C[C@@H](C)[C@H](CN(C)C(=O)CCN1CCCCC1)O2 | inactive
58 | COc1ccc2c(c1)C(=O)C(=O)N2 | inactive
59 | C[C@H](CO)N1C[C@H](C)[C@@H](CN(C)Cc2ccc(C(=O)O)cc2)Oc2ccc(NC(=O)Nc3ccc(C(F)(F)F)cc3)cc2C1=O | inactive
60 | C=C(NC(=O)C(=C)NC(=O)c1csc(C2=N[C@@H]3c4csc(n4)[C@@H]4NC(=O)c5csc(n5)[C@H](C(C)(O)[C@@H](C)O)NC(=O)[C@H]5CSC(=N5)/C(=C/C)NC(=O)[C@H]([C@@H](C)O)NC(=O)c5csc(n5)[C@]3(CC2)NC(=O)[C@@H](C)NC(=O)C(=C)NC(=O)[C@@H](C)NC(=O)[C@@H]([C@H](C)CC)N[C@H]2C=Cc3c([C@@H](C)O)cc(nc3[C@@H]2O)C(=O)O[C@H]4C)n1)C(N)=O (stereo not given in full) | inactive
61 | CN(C)CCCNC(=O)C[C@@H]1C=C[C@@H](NC(=O)Cc2cccnc2)[C@@H](CO)O1 | inactive
62 | CCC(=O)Nc1ccc2c(c1)OC[C@@H](C)N(C(=O)CN1CCOCC1)C[C@@H](C)[C@@H](OC)CN(C)C2=O | inactive
63 | C[C@@H]1CCCCO[C@H](CN(C)S(=O)(=O)c2ccc(Cl)cc2)[C@H](C)CN([C@H](C)CO)C(=O)c2cc(NS(=O)(=O)c3ccccc3)ccc2O1 | inactive
64 | C[C@@H]1CCCCO[C@@H](CN(C)S(=O)(=O)c2ccccc2)[C@H](C)CN([C@H](C)CO)C(=O)c2cc(NS(=O)(=O)c3ccc(Cl)cc3)ccc2O1 | inactive
65 | C[C@H](CO)N1C[C@H](C)[C@@H](CN(C)Cc2ccc(C(F)(F)F)cc2)OCCCC[C@H](C)Oc2ccc(NC(=O)NC3CCCCC3)cc2C1=O | active
66 | C[C@H]1CN([C@@H](C)CO)C(=O)c2cc(NC(=O)Nc3ccc(C(F)(F)F)cc3)ccc2O[C@@H]1CN(C)Cc1ccccc1 | inactive
67 | COC1C=COC2(C)Oc3c(C)c(O)c4c(O)c(c5c(nc6cc(C)ccn65)c4c3C2=O)NC(=O)C(C)=CC=CC(C)C(O)C(C)C(O)C(C)C(OC(C)=O)C1C (stereo not given) | inactive
